Test results taken from PubChem BioAssay AID463173 (ICCB-Longwood Screening Facility, Harvard Medical School, 2010).
Out of some 52,000 compounds screened, about 4,300 (8.3%) were called active. No stated cut-off is given here; in the data, active means survival mostly below about 52% (no sharp cut-off); inactive means mostly above about 56%. Shown is part of a subset that was picked to be rich in actives.

System: DeltatarO mutant
Test: growth inhibition of S. aureus wild type versus tarO mutant, primary screen, teichoic acid synthesis inhibitors, RN4220, OD600 (AID 463173)
Conditions: OD600, 18 h, active compounds read low, screened at 18.75 µg/mL (by protocol)

Structure (SMILES) | survival
Cc1oc(-c2cccc(Cl)c2)nc1CN1CCC(C(=O)NCCCN2CCN(c3ccc(F)cc3)CC2)CC1 | 119% (inactive)
COc1ccc(NC(=O)Nc2cn(CC(C)C)c(=O)c3ccccc23)c(OC)c1 | 91% (inactive)
Cn1cc(-c2cc3n(n2)CCC(=O)N3CCCC(=O)Nc2ccccc2Cl)c2ccccc21 | -5% (active)
COCCN(Cc1cc2cc3c(cc2nc1Cl)OCO3)C(=O)Nc1ccccc1OC | 92% (inactive)
Cc1ccc(NC(=O)c2ccc(Br)cc2)c(C(=O)c2ccccc2)c1 | -2% (active)
CCn1c2ccccc2c2cc(NC(=O)COC)ccc21 | 43% (active)
Cc1ccc2c(=O)cc(C(=O)Nc3c(C(=O)c4ccccc4)oc4ccccc34)oc2c1C | 82% (inactive)
O=C(NCCc1ccc(Cl)cc1)c1ccc(CS(=O)(=O)Cc2ccccc2F)o1 | -1% (active)
COC(=O)CC1Oc2ccc(Cl)cc2-n2cc(-c3ccc(C)cc3)nc21 (stereo not given) | 80% (inactive)
CCSc1ncc(Cl)c(C(=O)Nc2sc3c(c2C(=O)NC)CCCC3)n1 | 82% (inactive)
Cc1ccc(Cn2c(CN3CCC(C(=O)NCC(C)c4ccccc4)CC3)cc3ccccc32)cc1 (stereo not given) | 113% (inactive)
COc1cccc(NC(=O)c2cc3c(=O)n(Cc4cccnc4)ccc3nc2C)c1 | 101% (inactive)
Cc1ccc(-c2cn3c(n2)sc2cc(C(=O)NC4CCCCCC4)ccc23)cc1 | 94% (inactive)
O=C(C1CCN(c2ncnc3c2nc2n3CCCCC2)CC1)N1CCN(c2ccc(Cl)cc2)CC1 | 81% (inactive)
O=c1cc(O)c2ccccc2[nH]1 | 75% (inactive)
CCCc1nn2c(=O)cc(COC(=O)c3ccc(NC(=O)COc4ccc(F)cc4)cc3)nc2s1 | 37% (active)
CC(C(=O)c1ccccc1)n1cnc2ccccc2c1=O (stereo not given) | 104% (inactive)
CCc1ccccc1NC(=O)CN(Cc1ccccc1)S(=O)(=O)c1ccc2nc(C)sc2c1 | 102% (inactive)
CCc1ccccc1NC(=O)Cn1c(=O)ccc2cc(S(=O)(=O)N3CCC(C)CC3)ccc21 | 92% (inactive)
Cc1cc(C)c(-c2n[nH]c3c2C(c2ccccc2F)N(Cc2ccco2)C3=O)c(O)c1 (stereo not given) | 2% (active)
COc1ccc([N+](=O)[O-])cc1NC(c1nnc(-c2ccccc2)o1)c1ccccc1F (stereo not given) | 83% (inactive)
CC(C)(C)c1ccccc1NC(=O)CSc1nc(-c2cccs2)cc(C(F)(F)F)n1 | 23% (active)
CCNC(=O)c1c(C)oc2ncn(C)c(=O)c12 | 91% (inactive)
CCOC(=O)c1ccc(NC2=CC(c3ccc(O)c(OCC)c3)N(c3ccc(C(=O)OCC)cc3)C2=O)cc1 (stereo not given) | 59% (inactive)
CCOC(=O)C1CCN(C(=O)c2ccc3c(c2)N=C(CC)c2cc(C)ccc2S3)CC1 | 36% (active)

Structure (SMILES) | survival
Cc1ccccc1NC(=O)C(C)Sc1nnc(-c2ccccc2O)o1 (stereo not given) | 69% (inactive)
O=C1CN(C(=O)Cc2ccc(F)cc2)C(c2ccccc2)c2cc(Cl)ccc2N1 (stereo not given) | 127% (inactive)
O=C(NCc1cccc(F)c1)c1ccc2nc(CCc3ccccc3)oc2c1 | 79% (inactive)
Cc1ccc2occ(CC(=O)Nc3nnc(C(C)C)s3)c2c1 | 70% (inactive)
C=CCc1cccc2cc(C(=O)NCCc3c(C)[nH]c4c(C)cccc34)c(=O)oc12 | 48% (inactive)
COc1ccc(Nc2c3c(nc4ccc(NC(=O)/C=C/c5cccc(OC)c5OC)cc24)CCCC3)cc1OC | 66% (inactive)
CCCC12CN3CC(CCC)(CN(C1)C3c1c(C)[nH]c(=O)[nH]c1=O)C2=O (stereo not given) | 109% (inactive)
Cc1ccccc1OCC(=O)Nc1ccc(S(=O)(=O)N(Cc2ccccc2)c2ccccc2)cc1 | 66% (inactive)
Cc1cc(Cl)ccc1NC(=O)CN(c1ccccc1Br)S(C)(=O)=O | 55% (inactive)
Cc1cc(=O)[nH]c2c(C)c(Cl)ccc12 | 93% (inactive)
CN1C(=O)c2cccc3c(S(=O)(=O)Nc4cccc(C(=O)O)c4)ccc1c23 | 74% (inactive)
Cc1ccc(C)c(N2CCN(CCCNC(=O)c3cnn(-c4ccccc4Cl)c3C3CCN(C(=O)OC(C)(C)C)CC3)CC2)c1 | 74% (inactive)
FC(F)(F)c1cccc(C(c2nnnn2Cc2ccccc2)N(Cc2ccco2)CC2CCCO2)c1 (stereo not given) | 105% (inactive)
CC(C)(C)c1ccc(C(=O)N(Cc2ccc(F)cc2)Cc2ccco2)cc1 | 55% (inactive)
CCOc1ccc(CN2C(=O)c3ccccc3C2C(=O)NCCc2ccc(OC)c(OC)c2)cc1 (stereo not given) | 88% (inactive)
CCOC(=O)c1ccc2c(c1)N(Cc1cc(C)ccc1C)C(=O)c1ccccc1S2(=O)=O | 85% (inactive)
N#C/C(=C/c1ccc(-c2cccc(C(F)(F)F)c2)o1)C(=O)OC1CCCCC1 | 82% (inactive)
COc1ccc(NC(=O)CSc2oc(-c3ccc(C)cc3)nc2S(=O)(=O)c2ccc(C)cc2)c(OC)c1 | 60% (inactive)
CCn1c2ccccc2c2cc(CN3CCN(Cc4cc(OC)c(O)c(OC)c4)CC3)ccc21 | 43% (active)
COc1ccc(OCC(=O)Nc2ccc(N3CCN(S(C)(=O)=O)CC3)cc2)cc1 | 97% (inactive)
O=C(Nc1ccccc1)N(Cc1ccc(F)cc1)c1ccccn1 | 56% (inactive)
CCOC(=O)c1cc(S(=O)(=O)Nc2ccc(OC)c(Cl)c2)[nH]n1 | -4% (active)
O=C(Nc1ccc2nc(SCC(=O)N3CCOCC3)sc2c1)c1ccc(Cl)cc1 | 68% (inactive)
CCOc1ccc(C2CC(c3c(O)n(C4CCCCC4)c(=O)[nH]c3=O)=Nc3ccccc3S2)cc1 (stereo not given) | 47% (inactive)
CCSc1nnc2n(-c3cccc(C)c3)c(=O)c3c4c(sc3n12)CCCC4 | 71% (inactive)

Structure (SMILES) | survival
CCOc1ccc(Br)cc1C1NC(=O)c2c(sc3c2CCN(C)C3)N1 (stereo not given) | 60% (inactive)
CCCCSc1nc2sc3c(c2c(=O)n1-c1ccccc1C)CC(C)(C)OC3 | 48% (inactive)
Cc1oc(-c2cccc(Cl)c2)nc1CS(=O)(=O)CC(=O)NC(C)CCc1ccccc1 (stereo not given) | 32% (active)
Cc1ccc(OCC(=O)Nc2ccc(-c3nc4ccccc4o3)cc2)c(C)c1 | 63% (inactive)
CCC(Oc1ccccc1F)C(=O)Nc1cc(-c2ccccc2)no1 (stereo not given) | 35% (active)
Cc1cc(C)c2nc(N(Cc3cccnc3)C(=O)CCOc3ccccc3)sc2c1 | 84% (inactive)
Cc1nc2cc(C(=O)O)ccc2n1-c1ccc(C(C)C)cc1 | 68% (inactive)
N#Cc1nc(COc2ccccc2Cl)oc1NCCc1ccccc1 | 48% (inactive)
Cc1ccc2nc(NC(=O)c3cc(=O)c4cc(Cl)ccc4o3)sc2c1 | 47% (inactive)
COc1ccc(CCNC(=O)c2ccc3c(c2)N(Cc2ccc(F)cc2)C(=O)CS3)cc1OC | 117% (inactive)
Cc1cc(C)cc(OCCn2c(CCNC(=O)C3CCCCC3)nc3ccccc32)c1 | 92% (inactive)
CCOc1cc(-c2nc(-c3ccc(-c4ccc(C)cc4)nc3OC)no2)cc(OCC)c1OCC | 69% (active)
O=C(O)c1cc(-n2c(/C=C\c3ccc(F)cc3)nc3ccccc3c2=O)ccc1Cl | 94% (inactive)
Cc1cccc(Cn2c(Cc3ccccc3)nc3ccccc32)c1 | 22% (active)
CCOC(=O)N1CCc2c(sc(NCc3ccc(N(C)C)cc3)c2C(=O)Nc2ccc(OC)cc2)C1 | 77% (inactive)
Cc1ccc(CCNc2ncnc3onc(-c4ccc(F)cc4)c23)cc1 | 83% (inactive)
O=C(CNCc1ccccc1F)Nc1ccc(N2CCCC2)cc1 | 102% (inactive)
O=C(CSc1ncc2c(n1)-c1cc(Cl)ccc1N(Cc1ccccc1)S2(=O)=O)NCc1ccccc1 | 89% (inactive)
Cc1ccc(NC(=O)CSc2nc3ccc(Br)cc3[nH]2)c(C)c1 | 42% (active)
Cc1cccc(C)c1OCc1nc2c3cnn(-c4cccc(F)c4)c3ncn2n1 | 78% (inactive)
COc1ccc(CNC(=O)CN2C(=O)COc3ccccc32)c(OC)c1 | 89% (inactive)
Cc1cccc(Cn2c(SCc3ccc(C(=O)NCCc4ccccc4)cc3)nc3cccnc32)c1 | 115% (inactive)
CCCOc1cccc(C(=O)N(Cc2sccc2C)C2CCS(=O)(=O)C2)c1 (stereo not given) | 110% (inactive)
COC(=O)c1c(NC(=O)COc2ccc(C)cc2Br)sc2c1CCCC2 | 61% (inactive)
CCOC(=O)c1cc2c(=O)n3ccccc3nc2n(C(C)C)c1=NC(=O)C(C)(C)Oc1ccc(Cl)cc1 | 57% (inactive)

Structure (SMILES) | survival
CCCCOc1ccc(CNC(=O)c2ccc3c(c2)N(C)C(=O)C2CCCCN32)cc1 (stereo not given) | 74% (inactive)
Cc1nc(N2CCCC2)c2c(C(=O)N3CCN(c4ccccc4)CC3)c(C)oc2n1 | 81% (inactive)
COc1ccc(S(=O)(=O)N2CCC(Oc3ccc(-n4cnnn4)cc3)CC2)cc1OC | 77% (inactive)
COc1ccc(-n2ccn(CC(=O)Nc3ccc(C)cc3C)c(=O)c2=O)cc1 | 79% (inactive)
O=C(NCCCN1CCOCC1)c1ccc2c(c1)N(Cc1ccccc1)C(=O)c1ccccc1S2 | 98% (inactive)
COc1ccc(CNc2n[nH]c(-c3ccco3)n2)cc1OC | 62% (active)
CN(C)c1ccc(C(C(=O)NCC2CCCO2)N(C(=O)Cn2nnc3ccccc32)c2ccc3c(c2)OCO3)cc1 (stereo not given) | 90% (inactive)
O=C(CSc1c2c(nc3ccccc13)CCC2)Nc1ccc(F)cc1 | 127% (inactive)
CCN(C(=O)Cn1c(=O)n(CCCS(=O)(=O)C2CCCCC2)c(=O)c2ccccc21)c1cccc(C)c1 | 87% (inactive)
CCC1Oc2ccc(C)cc2N(CC(=O)NCc2ccc(OC)cc2)C1=O (stereo not given) | 39% (active)
Cc1ccc2c(CC(=O)Nc3ccc(S(=O)(=O)N4CCC(C)CC4)cc3)coc2c1 | 59% (inactive)
Cc1ccccc1Cn1nnc2c(=O)[nH]c(C3CCCN(C(=O)c4ccc(C(C)(C)C)cc4)C3)nc21 (stereo not given) | 7% (active)
CCOc1cc(C(Nc2cc(C)ccn2)c2ccc3cccnc3c2O)ccc1OC (stereo not given) | 146% (inactive)
CCOC(=O)c1[nH]c2ccccc2c1NC(=O)c1ccc(Br)cc1 | 95% (inactive)
N=c1n(CC(N)=O)c2ccccc2n1Cc1ccccc1Cl | 99% (inactive)
Cc1cc(Nc2ccc(C)c(Cl)c2)n2nc(Cc3ccccc3)nc2n1 | 31% (active)
Cc1cc(C)cc(NC(=O)N2CCC(N3CCN(Cc4ccccc4)C(=O)C3=O)CC2)c1 | 77% (inactive)
O=C(O)CCC(=O)Nc1ccncc1 | 92% (inactive)
CCOc1ccc(NS(=O)(=O)c2cc(Br)cc3c2N(C(=O)C2CC2)CC3)cc1 | 79% (inactive)
COc1cc(S(=O)(=O)n2ccnc2C(C)C)ccc1Br | 55% (inactive)
COc1ccccc1Nc1ncnc2scc(-c3ccc(F)cc3)c12 | 115% (inactive)
O=C(c1ccc(CS(=O)(=O)c2c(Cl)cccc2Cl)o1)N1CCN(c2ccccc2)CC1 | 107% (inactive)
COc1cc(CNCCSc2nnnn2C)ccc1OCc1ccccc1C | 56% (inactive)
Cc1ccsc1CN1CCc2nc(Nc3ccccc3)ncc2C1 | 61% (inactive)
COc1ccccc1N1CCN(C(=O)CNS(=O)(=O)c2ccc(Br)s2)CC1 | 116% (inactive)
